Results filed as inconclusive are left out. The source made the active and inactive calls. How the source made its calls: active means hit-call score of the fitted dose curve at least 0.9, where 1 is the maximum; inconclusive means response in the unintended direction; inactive means score below 0.9.
Tested on: not listed separately
Assay: ATG_XTT_Cytotoxicity: Cytotoxicity Assessment in the Attagene TRANS-FACTORIAL HepG2 Assay (AID 2283584);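 on AC50: cells exposed to compound for 24 h before reading; active means loss of viability signal versus DMSO baseline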
Procedure, shortened: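 XTT readout of cell number in transfected HepG2 cells, 24 h post-dosing; DMSO serves as negative control and baseline, with activity taken as loss of viability signal.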

Question: Which outcome does the source give for `NCCNCCN` here?
Answer: inactive

Question: With `CCCCCNCCCCC` as the compound, how does the outcome read?
Answer: inactive

Question: Which outcome does the source give for `CC(=O)Nc1ccc(C)cc1C` here?
Answer: inactive

Question: Which outcome does the source give for `CCN(CC)c1ccc(C(=C2C=CC(=[N+](CC)CC)C=C2)c2ccc(S(=O)(=O)O)cc2S(=O)(=O)[O-])cc1` here?
Answer: inactive

Question: With `CC[Si](OC(C)=O)(OC(C)=O)OC(C)=O` as the compound, how does the outcome read?
Answer: inactive

Question: For `CN(CCOc1ccc(CC2SC(=O)NC2=O)cc1)c1ccccn1` (stereo not given), which outcome is on record?
Answer: inactive

Question: With `O=c1[nH]nnc2ccccc12` as the compound, how does the outcome read?
Answer: inactive

Question: For `C[Si](O[Si](C)(C)C)O[Si](C)(C)C`, which outcome is on record?
Answer: inactive

Question: Which AC50 does the source give for `C#C[C@]1(O)CC[C@H]2[C@@H]3CCC4=Cc5oncc5C[C@]4(C)[C@H]3CC[C@@]21C` here?
Answer: 151 µM (active)

Question: With `O=C(O)Cc1cccc2ccccc12` as the compound, how does the outcome read?
Answer: inactive

Question: Which outcome does the source give for `CC(C)(C)C(=O)c1ccccc1` here?
Answer: inactive

Question: For `CCC(C)CCCC(C)(C)O` (stereo not given), which outcome is on record?
Answer: inactive

Question: For `CCCCCCCCCC=O`, which outcome is on record?
Answer: inactive

Question: With `Nc1cccc(S(=O)(=O)c2cccc(N)c2)c1` as the compound, how does the outcome read?
Answer: inactive

Question: Which outcome does the source give for `Clc1nc(C(Cl)(Cl)Cl)c(Cl)c(Cl)c1Cl` here?
Answer: inactive

Question: Which outcome does the source give for `C[C@H]1C[C@H]2[C@@H]3CCC4=CC(=O)C=C[C@]4(C)[C@@]3(F)[C@@H](O)C[C@]2(C)[C@@]1(O)C(=O)COP(=O)(O)O` here?
Answer: inactive

Question: For `O=C[C@@H](O)[C@H](O)[C@H](O)CO`, which outcome is on record?
Answer: inactive

Question: Which outcome does the source give for `CC(C)C(C)(C)C(C)(C)C(C)(C)S` here?
Answer: inactive

Question: Which outcome does the source give for `CCCCCCCCCCN` here?
Answer: inactive

Question: For `O=C(O)c1cccc(C(F)(F)F)c1`, which outcome is on record?
Answer: inactive

Question: With `CCCCCCCCCCCCCCCC(=O)O` as the compound, how does the outcome read?
Answer: inactive

Question: Which outcome does the source give for `CC(=O)C(C)=O` here?
Answer: inactive

Question: With `COC(=O)OC` as the compound, how does the outcome read?
Answer: inactive

Question: For `CC1(C)CCC(C)(C)c2cc(C(=O)Nc3ccc(C(=O)O)cc3)ccc21`, which outcome is on record?
Answer: inactive

Question: With `CCCCCCCCCCCCCCCCCC(=O)OCC(CC)CCCC` (stereo not given) as the compound, how does the outcome read?
Answer: inactive

Question: With `COc1cccc(OC)c1` as the compound, how does the outcome read?
Answer: inactive

Question: Which outcome does the source give for `O=C(O)CCCCC1CCSS1` (stereo not given) here?
Answer: inactive

Question: With `N#Cc1ccccc1` as the compound, how does the outcome read?
Answer: inactive

Question: For `CN(C)C(=N)N=C(N)N`, which outcome is on record?
Answer: inactive

Question: For `CC(=O)OCCOC(C)=O`, which outcome is on record?
Answer: inactive

Question: Which outcome does the source give for `CC(C)c1cccc(O)c1` here?
Answer: inactive

Question: Which outcome does the source give for `CN(C)CCOCCN(C)C` here?
Answer: inactive

Question: For `COC(=O)Cc1cccc2ccccc12`, which outcome is on record?
Answer: inactive

Question: Which outcome does the source give for `O=C(O)c1cccc([N+](=O)[O-])c1` here?
Answer: inactive

Question: Which outcome does the source give for `C=C(C)[C@@H]1CC[C@@H](C)C[C@@H]1O` here?
Answer: inactive

Tested on: not listed separately
Assay: TOX21_p53_BLA_p2_viability: Viability Assessment in the Tox21 HCT-116 p53 Agonism Beta-lactamase Assay, Phase 2 (AID 2283591);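 further: compound exposure lasted 16 h at 37 °C; actives lower the ATP signal meaning cytotoxicity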
Procedure, shortened: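 Cytotoxicity readout: CellTiter-Glo ATP luminescence, 30 min at room temperature, after the beta-lactamase read. Cells were HCT116 exposed 16 h at 37C to compounds pin-transferred at 217-fold dilution from DMSO stocks.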

Question: With `NCCNCCN` as the compound, how does the outcome read?
Answer: inactive

Question: Which outcome does the source give for `CCCCCNCCCCC` here?
Answer: inactive

Question: With `CC(=O)Nc1ccc(C)cc1C` as the compound, how does the outcome read?
Answer: inactive

Question: Which AC50 does the source give for `CCN(CC)c1ccc(C(=C2C=CC(=[N+](CC)CC)C=C2)c2ccc(S(=O)(=O)O)cc2S(=O)(=O)[O-])cc1` here?
Answer: 26.5 µM (active)

Question: For `CC[Si](OC(C)=O)(OC(C)=O)OC(C)=O`, which outcome is on record?
Answer: inactive

Question: Which outcome does the source give for `CN(CCOc1ccc(CC2SC(=O)NC2=O)cc1)c1ccccn1` (stereo not given) here?
Answer: inactive

Question: Which outcome does the source give for `O=c1[nH]nnc2ccccc12` here?
Answer: inactive

Question: Which outcome does the source give for `C[Si](O[Si](C)(C)C)O[Si](C)(C)C` here?
Answer: inactive

Question: Which outcome does the source give for `C#C[C@]1(O)CC[C@H]2[C@@H]3CCC4=Cc5oncc5C[C@]4(C)[C@H]3CC[C@@]21C` here?
Answer: inactive

Question: For `O=C(O)Cc1cccc2ccccc12`, which outcome is on record?
Answer: inactive

Question: With `CC(C)(C)C(=O)c1ccccc1` as the compound, how does the outcome read?
Answer: inactive

Question: With `CCC(C)CCCC(C)(C)O` (stereo not given) as the compound, how does the outcome read?
Answer: inactive

Question: For `CCCCCCCCCC=O`, which outcome is on record?
Answer: inactive

Question: Which outcome does the source give for `Nc1cccc(S(=O)(=O)c2cccc(N)c2)c1` here?
Answer: inactive

Question: Which outcome does the source give for `Clc1nc(C(Cl)(Cl)Cl)c(Cl)c(Cl)c1Cl` here?
Answer: inactive

Question: With `C[C@H]1C[C@H]2[C@@H]3CCC4=CC(=O)C=C[C@]4(C)[C@@]3(F)[C@@H](O)C[C@]2(C)[C@@]1(O)C(=O)COP(=O)(O)O` as the compound, how does the outcome read?
Answer: inactive

Question: For `O=C[C@@H](O)[C@H](O)[C@H](O)CO`, which outcome is on record?
Answer: inactive

Question: With `CC(C)C(C)(C)C(C)(C)C(C)(C)S` as the compound, how does the outcome read?
Answer: inactive

Question: Which outcome does the source give for `CCCCCCCCCCN` here?
Answer: inactive

Question: Which outcome does the source give for `O=C(O)c1cccc(C(F)(F)F)c1` here?
Answer: inactive

Question: Which outcome does the source give for `CCCCCCCCCCCCCCCC(=O)O` here?
Answer: inactive

Question: With `CC(=O)C(C)=O` as the compound, how does the outcome read?
Answer: inactive

Question: With `COC(=O)OC` as the compound, how does the outcome read?
Answer: inactive

Question: With `CC1(C)CCC(C)(C)c2cc(C(=O)Nc3ccc(C(=O)O)cc3)ccc21` as the compound, how does the AC50 read?
Answer: 28.1 µM (active)

Question: Which outcome does the source give for `CCCCCCCCCCCCCCCCCC(=O)OCC(CC)CCCC` (stereo not given) here?
Answer: inactive

Question: With `COc1cccc(OC)c1` as the compound, how does the outcome read?
Answer: inactive

Question: Which outcome does the source give for `O=C(O)CCCCC1CCSS1` (stereo not given) here?
Answer: inactive

Question: For `N#Cc1ccccc1`, which outcome is on record?
Answer: inactive

Question: With `CN(C)C(=N)N=C(N)N` as the compound, how does the outcome read?
Answer: inactive

Question: With `CC(=O)OCCOC(C)=O` as the compound, how does the outcome read?
Answer: inactive

Question: With `CC(C)c1cccc(O)c1` as the compound, how does the outcome read?
Answer: inactive

Question: For `CN(C)CCOCCN(C)C`, which outcome is on record?
Answer: inactive

Question: For `COC(=O)Cc1cccc2ccccc12`, which outcome is on record?
Answer: inactive

Question: For `O=C(O)c1cccc([N+](=O)[O-])c1`, which outcome is on record?
Answer: inactive

Question: With `C=C(C)[C@@H]1CC[C@@H](C)C[C@@H]1O` as the compound, how does the outcome read?
Answer: inactive

Target: Cellular tumor antigen p53 (Homo sapiens) (UniProt P04637)
Sequence (P04637 whole entry, looked up): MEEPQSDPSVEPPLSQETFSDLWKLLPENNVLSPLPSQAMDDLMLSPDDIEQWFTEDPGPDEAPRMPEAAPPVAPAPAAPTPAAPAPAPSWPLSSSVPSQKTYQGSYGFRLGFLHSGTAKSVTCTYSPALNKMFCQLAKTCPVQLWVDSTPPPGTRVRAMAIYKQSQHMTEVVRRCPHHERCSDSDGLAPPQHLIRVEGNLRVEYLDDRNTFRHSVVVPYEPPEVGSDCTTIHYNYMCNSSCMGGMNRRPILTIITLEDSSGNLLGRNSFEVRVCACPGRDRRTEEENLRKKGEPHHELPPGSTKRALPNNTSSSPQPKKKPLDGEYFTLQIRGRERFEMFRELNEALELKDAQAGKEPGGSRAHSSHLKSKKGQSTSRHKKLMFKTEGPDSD
Assay: TOX21_p53_BLA_p2_ratio: Tox21 HCT-116 p53 Agonism Beta-lactamase Assay, Ratio, Phase 2 (AID 2283592)
Procedure, shortened: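 In this cell-based reporter format, HCT116 cells were dosed with chemicals delivered from DMSO by 217-fold dilution and incubated 16 h at 37C. Emission at 460 and 530 nm after 2 h CCF4-AM loading provided the ratio, fitted upward versus DMSO.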

Question: With `NCCNCCN` as the compound, how does the outcome read?
Answer: inactive

Question: Which outcome does the source give for `CCCCCNCCCCC` here?
Answer: inactive

Question: Which outcome does the source give for `CC(=O)Nc1ccc(C)cc1C` here?
Answer: inactive

Question: With `CCN(CC)c1ccc(C(=C2C=CC(=[N+](CC)CC)C=C2)c2ccc(S(=O)(=O)O)cc2S(=O)(=O)[O-])cc1` as the compound, how does the outcome read?
Answer: inactive

Question: Which outcome does the source give for `CC[Si](OC(C)=O)(OC(C)=O)OC(C)=O` here?
Answer: inactive

Question: For `CN(CCOc1ccc(CC2SC(=O)NC2=O)cc1)c1ccccn1` (stereo not given), which outcome is on record?
Answer: inactive

Question: Which outcome does the source give for `O=c1[nH]nnc2ccccc12` here?
Answer: inactive

Question: For `C[Si](O[Si](C)(C)C)O[Si](C)(C)C`, which outcome is on record?
Answer: inactive

Question: With `C#C[C@]1(O)CC[C@H]2[C@@H]3CCC4=Cc5oncc5C[C@]4(C)[C@H]3CC[C@@]21C` as the compound, how does the outcome read?
Answer: inactive

Question: For `O=C(O)Cc1cccc2ccccc12`, which outcome is on record?
Answer: inactive

Question: Which outcome does the source give for `CC(C)(C)C(=O)c1ccccc1` here?
Answer: inactive

Question: Which outcome does the source give for `CCC(C)CCCC(C)(C)O` (stereo not given) here?
Answer: inactive

Question: With `CCCCCCCCCC=O` as the compound, how does the outcome read?
Answer: inactive

Question: With `Nc1cccc(S(=O)(=O)c2cccc(N)c2)c1` as the compound, how does the outcome read?
Answer: inactive

Question: With `Clc1nc(C(Cl)(Cl)Cl)c(Cl)c(Cl)c1Cl` as the compound, how does the outcome read?
Answer: inactive

Question: For `C[C@H]1C[C@H]2[C@@H]3CCC4=CC(=O)C=C[C@]4(C)[C@@]3(F)[C@@H](O)C[C@]2(C)[C@@]1(O)C(=O)COP(=O)(O)O`, which outcome is on record?
Answer: inactive

Question: For `O=C[C@@H](O)[C@H](O)[C@H](O)CO`, which outcome is on record?
Answer: inactive

Question: Which outcome does the source give for `CC(C)C(C)(C)C(C)(C)C(C)(C)S` here?
Answer: inactive

Question: With `CCCCCCCCCCN` as the compound, how does the outcome read?
Answer: inactive

Question: For `O=C(O)c1cccc(C(F)(F)F)c1`, which outcome is on record?
Answer: inactive

Question: With `CCCCCCCCCCCCCCCC(=O)O` as the compound, how does the outcome read?
Answer: inactive

Question: For `CC(=O)C(C)=O`, which outcome is on record?
Answer: inactive

Question: Which outcome does the source give for `COC(=O)OC` here?
Answer: inactive

Question: For `CC1(C)CCC(C)(C)c2cc(C(=O)Nc3ccc(C(=O)O)cc3)ccc21`, which AC50 is on record?
Answer: 61.2 µM (active)

Question: For `CCCCCCCCCCCCCCCCCC(=O)OCC(CC)CCCC` (stereo not given), which outcome is on record?
Answer: inactive

Question: For `COc1cccc(OC)c1`, which outcome is on record?
Answer: inactive

Question: For `O=C(O)CCCCC1CCSS1` (stereo not given), which outcome is on record?
Answer: inactive

Question: For `N#Cc1ccccc1`, which outcome is on record?
Answer: inactive

Question: Which outcome does the source give for `CN(C)C(=N)N=C(N)N` here?
Answer: inactive

Question: Which outcome does the source give for `CC(=O)OCCOC(C)=O` here?
Answer: inactive

Question: For `CC(C)c1cccc(O)c1`, which outcome is on record?
Answer: inactive

Question: For `CN(C)CCOCCN(C)C`, which outcome is on record?
Answer: inactive

Question: With `COC(=O)Cc1cccc2ccccc12` as the compound, how does the outcome read?
Answer: inactive

Question: Which outcome does the source give for `O=C(O)c1cccc([N+](=O)[O-])c1` here?
Answer: inactive

Question: For `C=C(C)[C@@H]1CC[C@@H](C)C[C@@H]1O`, which outcome is on record?
Answer: inactive
